Laboratory results taken from the supplement of paper PMC6555819.

What was measured:
Test in all cases: PBM binding z-score (relative to random genomic background probes); higher = stronger binding; sequences stand for … in GC…GCGATTGACAGCGTAGAATGAAGG
[1] = system: RARb homodimer (NR concentration 270 nM)
Method in brief: (§1)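 Custom Agilent 4×180K protein-binding microarrays carried double-stranded probes. Their 34-nt variable regions held direct-repeat seeds, single-nucleotide variants, half-site ablations and random human genomic background sequences. Arrays were incubated 1 h with ligand-free nuclear receptor dimers in PBS pH 7.4, 2% milk, 0.02% Triton X-100, 1 mM DTT, 0.2 mg/mL BSA and 0.4 mg/ml salmon testes DNA. Antibodies against each partner (one per run) detected binding, and scanned fluorescence was regression-normalized. Binding z-scores use random background probes as reference.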

[2] = system: RARg:RXRa (NR concentration 270 nM, RXRa partner concentration 90 nM)
Method in brief: as §1

[3] = system: RARg homodimer (NR concentration 270 nM)
Method in brief: as §1

[4] = system: RXRa DBDmut IVT, anti-RXR (DBD mutation: RXRa K156A/R161A, NR concentration 90 nM)
Method in brief: as §1

[5] = system: RXRa homodimer (NR concentration 180 nM)
Method in brief: as §1

[6] = system: THRa:RXRa (NR concentration 90 nM, RXRa partner concentration 90 nM)
Method in brief: as §1

[7] = system: THRa homodimer (NR concentration 90 nM)
Method in brief: as §1

[8] = system: VDR homodimer (NR concentration 270 nM)
Method in brief: as §1

Row | Sequence | PBM binding z-score [1] | PBM binding z-score [2] | PBM binding z-score [3] | PBM binding z-score [4] | PBM binding z-score [5] | PBM binding z-score [6] | PBM binding z-score [7] | PBM binding z-score [8]
1 | TCTCGGAGGACACGAAGGTCAGAGCTTTCCAGAG | 3.78 | 2.79 | 3.63 | 0.904 | 1.69 | 2.87 | 0.784 | 1.03
2 | ATATGTAGGTTATCGGTTCATTCAGTTTGCGCAT | 1.17 | 1.39 | 0.882 | 2.4 | 1.66 | 1.27 | 1.08 | 5.79
3 | CCGACTGGGGCAAGGTTACCGTAACGCACAGCCA | 1.39 | 1.08 | 1.28 | -0.694 | 1.04 | 1.22 | 0.42 | -0.25
4 | CCTTACGGGTCACGAGGTTATAGCCCGACGAGCG | 4.11 | 6.07 | 5.36 | 1.81 | 6.74 | 3.65 | 1.07 | 2.03
5 | ACTAGTAGTTGACTTAGGGCAACCGATACGACGC | 0.773 | 0.36 | 0.487 | -0.14 | 0.393 | 1.44 | -0.151 | -0.0873
6 | CCAGTCAGGTGAAAGGTAACTCAGTCTGGTACGC | 0.929 | 1.2 | 0.727 | 0.124 | 1.42 | 1.95 | 1.04 | -0.00335
7 | CCTACTGGGCTATCAGGTCATTGATATCAACGTT | 2.18 | 1.56 | 1.35 | 0.092 | 0.965 | 3.1 | 2.44 | 1.01
8 | AGAATGAGGTTATACGTACATCAGGGAAGAAAGT | 0.803 | 1.95 | 1.32 | 1.73 | 2.32 | 2.13 | 0.372 | 1.22
9 | CGTCCAAGGTCCAAGGTCAGTGAAGAGATGACGG | 3.34 | 2.9 | 3.28 | 1.38 | 2.23 | 2.99 | 1.89 | 1.73
10 | CCTACTGGGCCACGAAAGGTCATAGATTCAGTGA | 4.58 | 4.73 | 4.53 | -0.0363 | 4.95 | 3.84 | 0.901 | 1.31
11 | TCTAGTTGGTCGAAGGTCACACACTCGAAATGCG | 3.99 | 4.39 | 3.86 | 1.37 | 4.15 | 3.07 | 1.83 | 1.97
12 | CGTCCAAGATCATAGGAGGTCAGTGAAGACAGAT | 3.26 | 2.22 | 2.22 | 0.36 | 2.03 | 3.98 | 0.538 | 1.21
13 | ACAGACAGGTGATGTAGGTAACTCAGGCTATCAT | 0.224 | 0.333 | 0.539 | -0.0727 | 0.19 | 0.566 | -0.00745 | -0.512
14 | TAGCCTAGATCATGCGGGCCAGTATAGTGTCGGC | -1.16 | -0.937 | -0.627 | -1 | -0.796 | -1.05 | -1.46 | -1.14
15 | CCTACTGGGCCACGAAAGGTCATTCATTCAGTGA | 4.77 | 4.77 | 4.33 | 0.665 | 5.17 | 3.8 | 0.995 | 2.83
16 | CTTAGCAGGCCAGGGTCACTCAAGCATTTCGCTT | 2.87 | 2.99 | 2.53 | 0.934 | 3.39 | 2.93 | 1.32 | 1.28
17 | ACAGACAGGTGAGTGTAGGTAACTCAGCTGGACG | -0.178 | 0.259 | 0.401 | -0.328 | 0.232 | 1.33 | -0.572 | -0.361
18 | CCTAATGGGCCACGAAAGGTCATTGATTCAGTGA | 4.85 | 4.78 | 4.65 | 1.17 | 4.84 | 3.95 | 0.853 | 2.52
19 | GCATATAGGTAATACAAGGTGACAGTCCGATTGT | 0.679 | 0.651 | 0.825 | 0.299 | 0.86 | 4.15 | 0.967 | 0.0173
20 | GCTTACGGGTCAAAGGTAATAGCATGAATAGAAT | 2.5 | 5.3 | 4.22 | 1.97 | 6.87 | 3.07 | -0.169 | 1.06
21 | TCTATTAGTTGATTAGGGCAAGCGAAACAGCGGA | 0.589 | 0.429 | 0.466 | 0.689 | 0.305 | 0.409 | 0.23 | 0.398
22 | ATATGTAGGTTAAGGGTCATTCAAGTTGGTTCGC | 4.23 | 4.98 | 4.09 | 1.9 | 6.39 | 4.2 | 1.78 | 3.88
23 | CCTTACGGGTTACTGACAGGTTATAGCATTTGGA | 0.885 | 2.22 | 0.806 | 0.177 | 1.54 | 1.11 | -0.00572 | 0.261
24 | ATATGTAGGTTAAGGGTCATCCAGGTTGGTTCGC | 4.18 | 5.45 | 4.39 | 1.99 | 6.92 | 3.69 | 1.82 | 3.82
25 | TCTCGGAGGACACGAACGTCAGAGCTTTCCAGAG | 0.309 | 0.302 | 0.872 | 0.441 | 0.094 | 1.25 | 0.208 | -0.356
26 | CCTAGCAGGCCAAGGTCACTCAAGCATTTCGCTT | 3.82 | 3.82 | 3.92 | 1.05 | 3.51 | 3.66 | 2.88 | 2.2
27 | CCTTACGAGTCACTGACAGGTTATAGCATTTGGA | 1.23 | 1.22 | 0.808 | 0.998 | 0.893 | 0.852 | 0.813 | 0.964
28 | TGAATGAGGTTAAAGTTCAGGGAACGTGGCGTCG | 3.35 | 4.76 | 2.66 | 1.93 | 6.97 | 3.63 | 0.772 | 2.62
